# Screens from PubChem.
# Shown are actives, neighbours in structure and some others; about 6.5% of the full set was active somewhere.
# IL1B secr inh – blocks inflammasome-driven IL-1 beta release; THP-1 LPS/ATP IL-1B secretion, AlphaLISA, 16 h; stronger effect = lower value; activity change, % at 57.5 µM; actives 4.7% (n = 360,000); in the data active = activity change below about -50%; inconclusive = mostly about -30% to -49%; note: % is set by controls: 0 for no effect and ±100 for the full control effect
#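 THP-1 cells pretreated 1 hr with compounds (up to 57.5 uM final), then stimulated with LPS (250 ng/mL final) plus ATP (1.25 mM final); secreted IL-1B measured by AlphaLISA after 16 hr, decreased signal indicating inhibition.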
# HT1080 IDH1KD tx – HT-1080 IDH1 knockdown cell toxicity (counter line). HT-1080 IDH1 knockdown viability, ATP luminescence, 48 h. actives 2% (n = 360,000). Potency, µM (top dose mostly 46.1 µM), for inactives: top-dose activity, negative = toxicity, hits mostly cytotoxic. AID 686971;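 note: potency is the fitted concentration of half-maximal effect; 0% = DMSO wells and -100% = cell-free medium wells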
#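 Luminescent ATP read-out (CellTiter-Glo, 10 min at room temperature) after 48 h compound exposure at 37 °C gave viability of IDH1-knockdown HT-1080 cells. Activity was normalised to DMSO and cell-free wells, then fitted as concentration-response curves.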
# TGFb inhibitor – TGF-b pathway inhibition; Potency, µM (doses to about 46.1 µM), inactives show at the highest dose activity, negative = inhibition, most hits filed as inhibitors; actives 1.2% (n = 410,000); HepG2 CAGA-GFP TGF-b/SMAD3 reporter, GFP fluorescence, 18 h; TGF-beta stimulated, 500 pg/mL final; note: potency is the fitted concentration of half-maximal effect; % is set by controls: 0 for no effect and ±100 for the full control effect; nearly all actives have a fitted effect of over 65% in size
#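 TGF-beta reporter screen: HEPG2 CAGA-GFP, 1% FBS, 500 pg/mL TGF-beta final, 18 h; per-cell GFP summed per well; curves fitted and categorized by class.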
# HT1080-NT tox – kills 2HG-producing HT-1080-NT fibrosarcoma cells | HT-1080-NT fibrosarcoma viability, CellTiter-Glo ATP luminescence, 48 h | Potency, µM (top dose mostly 46.1 µM), for inactives: at the highest dose activity, negative = less viability, hits mostly cytotoxic | actives 1.6% (n = 360,000);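 note: NT is the 2HG producing partner of a matched IDH1 knockdown line; potency is the fitted concentration of half-maximal effect; 0% = DMSO-treated cells and -100% = media-only wells without cells; nearly all actives have a fitted effect of over 55% in size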
#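 750 cells/well, RPMI + 5% FBS; 2 h settle, compound pin-transfer, 48 h at 37 degrees C. CellTiter-Glo 10 min RT, luminescence. Normalized to DMSO and media-only wells.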
# HepG2 viability – kills HepG2 cells in TGF-b inhibitor counter-screen | HepG2 CAGA-GFP viability, ATP luminescence, 18 h | Potency, µM (top dose mostly 46.1 µM), for inactives: at the highest dose activity change, negative = cytotoxicity, hits mostly cytotoxic | actives 0.76% (n = 410,000) | AID 588856; note: potency is the fitted concentration of half-maximal effect
#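 HepG2 CAGA-GFP cells (1000/well, DMEM with 1% FBS) received compound, then TGF-beta at 500 pg/mL final, and were incubated 18 hours at 37 degrees C. Viability was read by CellTiter-Glo luminescence. Media-only wells were set as complete cell-killing and DMSO as no toxicity.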
# Giardia killer – kills Giardia lamblia; activity change, % at 7.66 µM, hits read low; Giardia lamblia trophozoite viability; actives 0.15% (n = 340,000); AID 540267; in the data active = activity change below about -80%; inconclusive = between about -30% and that limit;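 note: parasites exposed to compound for two days anaerobically before the ATP read; % is set by controls: 0 for no effect and ±100 for the full control effect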
#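 Trophozoite viability was measured as ATP-dependent luminescence, read 15-30 min after reagent addition. Before that, parasites at 100 cells/well were exposed to compounds for 48 h, anaerobically, at 37 deg C.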
# The depositor's hits bear a star; ? = inconclusive; . = no result given. Unless noted, calls come from the whole dose curve; as a rule, active = well fitted curve in the direction sought with a large enough effect; inconclusive = small, poorly fitted or top-dose-only effect, or another doubt; inactive = no such curve, though single readings can be large; an effect the other way counts as inactive or inconclusive.
SMILES,IL1B secr inh,HT1080 IDH1KD tx,TGFb inhibitor,HT1080-NT tox,HepG2 viability,Giardia killer
CCOc1cc(/C=C2\C(=O)ON=C2c2ccccc2)cc(Br)c1O,-104.4*,?,-18.8%,?,3.9%,1.4
CCN(CC)C(=O)c1ccc(-c2cccs2)s1,-10.9,-1.8%,-16.3%,-3.8%,-9.6%,5.0
NC(=O)Cc1ncc(C(F)(F)F)cc1Cl,-4.4,6.1%,-0.3%,9.1%,-11.3%,2.9
NS(=O)(=O)c1ccc(CCNc2ccn3nc(-c4ccccc4)cc3n2)cc1,-21.7,13.5%,22.8%,16.7%,-7.8%,.
O=C(c1sccc1Br)N1CCN(Cc2ccc3c(c2)OCO3)CC1,-71.1*,-15.2%,-7.0%,-0.6%,-55.6%,-12.2
COc1cc(/C=C/C(=O)Nc2cccc(S(=O)(=O)N3CCOCC3)c2)ccc1OCC#N,-53.8*,?,-5.4%,-2.9%,-17.7%,-22.7
COc1ccc(Nc2c3ccccc3nc3ccccc23)cc1,-98.0*,11.6µM*,?,9.2µM*,-36.4%,3.8
Cc1ccc(CNC(=O)c2nn(C)c3c2CS(=O)(=O)c2ccccc2-3)cc1,-52.6*,3.4%,-10.4%,25.7%,-8.4%,-6.8
CC1=CC(=O)C=CC1=Nc1ccc(N(C)C)cc1,-120.6*,?,25.1µM*,?,-90.5%,.
Cc1ccc(C)c(NC(=O)COC(=O)CC2CC3CCC2C3)c1 (stereo unspecified),8.8,7.3%,1.8%,9.4%,0.5%,-0.7
CC1(C)OC(=O)C2=C(CC(CCc3ccccc3)OC2c2ccccc2)O1 (stereo unspecified),26.1,1.7%,5.8%,-2.9%,-36.1%,.
COc1ccc(-n2c(SC(CN3CCCCC3)CN3CCCC3=O)nc3ccccc3c2=O)cc1 (stereo unspecified),-52.2*,-11.1%,2.5%,-16.2%,-21.8%,-3.3
Cc1ccc(NC(=O)CCNC(=O)c2ccc(Cl)cc2)nc1,-6.5,15.8%,0.5%,2.1%,-10.0%,17.1
COC1=C(C)C(O)=C(C(=O)/C=C/c2ccccc2)C(=O)C1(C)C,?,-1.3%,1.5%,-9.1%,-18.7%,19.3
Cc1oc(-c2cccs2)nc1CS(=O)CC(=O)NCc1ccc2c(c1)OCO2 (stereo unspecified),-6.9,2.8%,-36.6%,-16.5%,-7.4%,-0.5
CN1C(=O)c2ccccc2Sc2ccc(NC(=O)COc3ccc(Cl)cc3)cc21,.,.,2.82µM*,.,-16.8%,.
Cc1cccc(C(=O)NNC2=C(C(=O)C(F)(F)F)CCC2)c1O,97.0,20.6µM*,?,20.6µM*,-43.6%,-10.4
Cc1cc(C)cc(N(CCC#N)C(=O)COC(=O)CCc2c[nH]c3ccccc23)c1,-0.2,-8.2%,1.7%,-3.8%,-17.6%,-13.8
Cc1ccc([C@H]2C[C@H](n3cc(-c4ccc(F)cc4)nn3)[C@@H](O)CN2C(=O)c2cccs2)cc1,-51.5*,11.5%,-3.6%,11.9%,7.2%,.
Cn1c(=S)[nH]c2scc(-c3cccs3)c2c1=O,48.9,-27.7%,-11.1%,-27.7%,-16.7%,-0.1
O=C(Cn1cc(C(F)(F)F)ccc1=O)N/N=C/c1ccc(F)cc1,-5.6,-3.8%,1.0%,-13.3%,-41.2%,2.0
CCCCN(C(=O)CSc1cc(C)c2ccccc2n1)c1c(N)n(Cc2ccccc2)c(=O)[nH]c1=O,-59.2*,-14.4%,?,-7.9%,-2.1%,3.3
O=C(/C=C/c1ccccc1)NC(=S)NNC(=O)Cc1cccs1,39.0,?,-26.1%,?,-9.7%,-6.0
